# Measurements reported in PubChem BioAssay AID1159580 (chemical genetic matrix, 2015).
# The whole screen tested about 5,500 compounds, of which about 2,000 (36%) were called active. Inconclusive results (about 18%) are left out. The list shows a part of the results. Unmarked numbers belong to inactive results. Rule as the data show it: active = normalized growth mostly below about 0.91 (no sharp cut-off); inconclusive = no clear call, values can overlap the other calls; inactive = mostly above about 0.92.
# Assay: chemical genetic growth profiling, strain panel (AID 1159580);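 also: tested at 20 µM; growth read once vehicle control cultures reached saturation at 30 °C; 1 = growth at the plate median or of vehicle wells; lower values mean less growth of the strain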
# Settings: growth OD
smiles,measurement,setting,value
C=CCCCCCCCCCCCC(O)CC(O)CO (centres undefined),normalized growth,"S. cerevisiae deletion strains, locus YJR043C, strain POL32, active compounds read low",0.952
same,normalized growth,"S. cerevisiae deletion strains, locus YJR075W, strain HOC1, active compounds read low",0.896
same,normalized growth,"S. cerevisiae deletion strains, locus YKL009W, strain mrt4, active compounds read low",0.852 (active)
same,normalized growth,"S. cerevisiae deletion strains, locus YKL068W, active compounds read low",0.995
same,normalized growth,"S. cerevisiae deletion strains, locus YKL085W, strain MDH1 (second series), active compounds read low",0.96
same,normalized growth,"S. cerevisiae deletion strains, locus YKL085W, strain MDH1, active compounds read low",0.96
same,normalized growth,"S. cerevisiae deletion strains, locus YKL160W, strain elf1, active compounds read low",0.989
same,normalized growth,"S. cerevisiae deletion strains, locus YKL190W, strain CNB1, active compounds read low",0.947
same,normalized growth,"S. cerevisiae deletion strains, locus YKR001C, strain vps1, active compounds read low",0.839 (active)
same,normalized growth,"S. cerevisiae deletion strains, locus YKR026C, strain gcn3, active compounds read low",0.988
same,normalized growth,"S. cerevisiae deletion strains, locus YKR091W, strain srl3, active compounds read low",0.995
same,normalized growth,"S. cerevisiae deletion strains, locus YLL001W, strain dnm1, active compounds read low",0.976
same,normalized growth,"S. cerevisiae deletion strains, locus YLL026W, active compounds read low",0.997
same,normalized growth,"S. cerevisiae deletion strains, locus YLL041C, strain sdh2, active compounds read low",0.998
same,normalized growth,"S. cerevisiae deletion strains, locus YLR027C, strain aat2, active compounds read low",0.999
same,normalized growth,"S. cerevisiae deletion strains, locus YLR039C, strain RIC1, active compounds read low",0.996
same,normalized growth,"S. cerevisiae deletion strains, locus YLR058C, strain SHM2, active compounds read low",0.944
same,normalized growth,"S. cerevisiae deletion strains, locus YLR102C, strain apc9, active compounds read low",0.99
same,normalized growth,"S. cerevisiae deletion strains, locus YLR221C, strain rsa3, active compounds read low",0.998
same,normalized growth,"S. cerevisiae deletion strains, locus YLR258W, strain gsy2, active compounds read low",1.01
same,normalized growth,"S. cerevisiae deletion strains, locus YLR262C, strain YPT6 (second series), active compounds read low",1.01
same,normalized growth,"S. cerevisiae deletion strains, locus YLR262C, strain YPT6, active compounds read low",0.959
same,normalized growth,"S. cerevisiae deletion strains, locus YLR268W, strain sec22, active compounds read low",0.971
same,normalized growth,"S. cerevisiae deletion strains, locus YLR320W, strain mms22, active compounds read low",0.985
same,normalized growth,"S. cerevisiae deletion strains, locus YLR330W, strain CHS5, active compounds read low",0.917 (active)
same,normalized growth,"S. cerevisiae deletion strains, locus YLR342W, strain FKS1 (second series), active compounds read low",0.756 (active)
same,normalized growth,"S. cerevisiae deletion strains, locus YLR342W, strain FKS1, active compounds read low",1
same,normalized growth,"S. cerevisiae deletion strains, locus YLR357W, strain rsc2, active compounds read low",0.975
same,normalized growth,"S. cerevisiae deletion strains, locus YLR370C, strain arc18, active compounds read low",0.993
same,normalized growth,"S. cerevisiae deletion strains, locus YLR371W, strain rom2, active compounds read low",0.952
same,normalized growth,"S. cerevisiae deletion strains, locus YLR384C, strain iki3, active compounds read low",0.997
same,normalized growth,"S. cerevisiae deletion strains, locus YLR418C, strain cdc73, active compounds read low",0.759 (active)
same,normalized growth,"S. cerevisiae deletion strains, locus YML016C, strain PPZ1, active compounds read low",0.988
same,normalized growth,"S. cerevisiae deletion strains, locus YML032C, strain rad52, active compounds read low",0.869 (active)
same,normalized growth,"S. cerevisiae deletion strains, locus YML120C, strain ndi1, active compounds read low",0.995
same,normalized growth,"S. cerevisiae deletion strains, locus YML124C, strain tub3, active compounds read low",0.991
same,normalized growth,"S. cerevisiae deletion strains, locus YMR058W, strain fet3, active compounds read low",1.01
same,normalized growth,"S. cerevisiae deletion strains, locus YMR078C, strain ctf18, active compounds read low",0.964
same,normalized growth,"S. cerevisiae deletion strains, locus YMR125W, strain sto1, active compounds read low",0.979
same,normalized growth,"S. cerevisiae deletion strains, locus YMR129W, active compounds read low",0.988
same,normalized growth,"S. cerevisiae deletion strains, locus YMR205C, strain PFK2, active compounds read low",0.974
same,normalized growth,"S. cerevisiae deletion strains, locus YMR223W, strain ubp8, active compounds read low",0.858 (active)
same,normalized growth,"S. cerevisiae deletion strains, locus YMR231W, strain pep5, active compounds read low",0.995
same,normalized growth,"S. cerevisiae deletion strains, locus YMR263W, strain SAP30, active compounds read low",0.955
same,normalized growth,"S. cerevisiae deletion strains, locus YMR307W, strain GAS1, active compounds read low",0.792
same,normalized growth,"S. cerevisiae deletion strains, locus YNL067W, strain RPL9B, active compounds read low",0.903
same,normalized growth,"S. cerevisiae deletion strains, locus YNL071W, strain lat1, active compounds read low",0.989
same,normalized growth,"S. cerevisiae deletion strains, locus YNL128W, strain TEP1, active compounds read low",0.924
same,normalized growth,"S. cerevisiae deletion strains, locus YNL153C, strain GIM3, active compounds read low",0.979
same,normalized growth,"S. cerevisiae deletion strains, locus YNL209W, strain ssb2, active compounds read low",1
same,normalized growth,"S. cerevisiae deletion strains, locus YNL233W, strain BNI4, active compounds read low",0.834 (active)
same,normalized growth,"S. cerevisiae deletion strains, locus YNL248C, strain rpa49, active compounds read low",0.993
same,normalized growth,"S. cerevisiae deletion strains, locus YNL250W, strain rad50, active compounds read low",0.939
same,normalized growth,"S. cerevisiae deletion strains, locus YNL271C, strain bni1, active compounds read low",0.953
same,normalized growth,"S. cerevisiae deletion strains, locus YNL298W, strain CLA4, active compounds read low",0.907 (active)
same,normalized growth,"S. cerevisiae deletion strains, locus YNL307C, strain MCK1, active compounds read low",0.499 (active)
same,normalized growth,"S. cerevisiae deletion strains, locus YNL322C, strain KRE1 (second series), active compounds read low",0.981
same,normalized growth,"S. cerevisiae deletion strains, locus YNL322C, strain KRE1, active compounds read low",0.979
same,normalized growth,"S. cerevisiae deletion strains, locus YNR049C, strain mso1, active compounds read low",0.995
same,normalized growth,"S. cerevisiae deletion strains, locus YNR052C, strain pop2, active compounds read low",0.946
same,normalized growth,"S. cerevisiae deletion strains, locus YOL006C, strain TOP1, active compounds read low",0.808
same,normalized growth,"S. cerevisiae deletion strains, locus YOL012C, strain htz1",1.72
same,normalized growth,"S. cerevisiae deletion strains, locus YOL147C, strain pex11, active compounds read low",0.778 (active)
same,normalized growth,"S. cerevisiae deletion strains, locus YOR001W, strain rrp6, active compounds read low",0.998
same,normalized growth,"S. cerevisiae deletion strains, locus YOR061W, strain CKA2, active compounds read low",0.635 (active)
same,normalized growth,"S. cerevisiae deletion strains, locus YOR069W, strain VPS5, active compounds read low",0.978
same,normalized growth,"S. cerevisiae deletion strains, locus YOR070C, strain gyp1, active compounds read low",0.992
same,normalized growth,"S. cerevisiae deletion strains, locus YOR080W, strain dia2, active compounds read low",0.998
same,normalized growth,"S. cerevisiae deletion strains, locus YOR083W, strain WHI5, active compounds read low",0.965
same,normalized growth,"S. cerevisiae deletion strains, locus YOR106W, strain vam3, active compounds read low",1.02
same,normalized growth,"S. cerevisiae deletion strains, locus YOR136W, strain idh2, active compounds read low",0.935
same,normalized growth,"S. cerevisiae deletion strains, locus YOR144C, strain elg1, active compounds read low",0.982
same,normalized growth,"S. cerevisiae deletion strains, locus YOR184W, strain ser1, active compounds read low",0.719 (active)
same,normalized growth,"S. cerevisiae deletion strains, locus YOR265W, strain rbl2, active compounds read low",1
same,normalized growth,"S. cerevisiae deletion strains, locus YOR270C, strain vph1, active compounds read low",1.01
same,normalized growth,"S. cerevisiae deletion strains, locus YOR290C, strain snf2, active compounds read low",0.93
same,normalized growth,"S. cerevisiae deletion strains, locus YOR316C, strain cot1, active compounds read low",0.977
same,normalized growth,"S. cerevisiae deletion strains, locus YPL051W, strain arl3, active compounds read low",0.999
same,normalized growth,"S. cerevisiae deletion strains, locus YPL055C, strain LGE1, active compounds read low",0.843
same,normalized growth,"S. cerevisiae deletion strains, locus YPL078C, strain atp4, active compounds read low",0.986
same,normalized growth,"S. cerevisiae deletion strains, locus YPL106C, strain sse1, active compounds read low",1.01
same,normalized growth,"S. cerevisiae deletion strains, locus YPL240C, strain hsp82, active compounds read low",1
same,normalized growth,"S. cerevisiae deletion strains, locus YPL241C, strain CIN2, active compounds read low",0.987
same,normalized growth,"S. cerevisiae deletion strains, locus YPR119W, strain clb2, active compounds read low",0.989
same,normalized growth,"S. cerevisiae deletion strains, locus YPR141C, strain kar3, active compounds read low",1
same,normalized growth,"S. cerevisiae deletion strains, locus YPR163C, strain tif3, active compounds read low",0.95
same,normalized growth,"S. cerevisiae deletion strains, locus YPR167C, strain met16, active compounds read low",0.964
same,normalized growth,"S. cerevisiae deletion strains, strain wtn01, active compounds read low",0.904
same,normalized growth,"S. cerevisiae strains, strain wild type, active compounds read low",0.861 (active)
